Reference: PubChem BioAssay AID687028 (Broad Institute, 2013)
The whole screen tested about 1,400 compounds, of which about 55 (4%) were called active. How the calls were made is not given here. The list is a sample of the results. Results with a measured potency or affinity are listed apart.

experiment: viability loss in A549 cells – cell-based, plate reader, cherry-pick samples, cytotoxicity control, dose response (AID 687028); conditions: series mostly up to 19.5 µM;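 further: cells incubated with compound for three days before reading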

Row | SMILES | outcome
1 | Cc1ccc(S(=O)(=O)N(C)C[C@@H]2OCCCC[C@H](C)Oc3ccc(NS(=O)(=O)c4c(C)noc4C)cc3C(=O)N([C@H](C)CO)C[C@H]2C)cc1 | inactive
2 | C[C@H](CO)N1C[C@H](C)[C@@H](CN(C)C(=O)Cc2ccccc2)OCCCC[C@H](C)Oc2ccc(NS(=O)(=O)c3ccc(F)cc3)cc2C1=O | inactive
3 | C[C@@H]1CCCCO[C@@H](CN(C)Cc2ccccc2)[C@@H](C)CN([C@H](C)CO)C(=O)c2cc(NC(=O)c3ccccc3)ccc2O1 | inactive
4 | Cc1ccc(S(=O)(=O)N(C)C[C@@H]2OCCCC[C@H](C)Oc3ccc(NS(=O)(=O)c4c(C)noc4C)cc3C(=O)N([C@@H](C)CO)C[C@@H]2C)cc1 | inactive
5 | C[C@@H]1CN([C@H](C)CO)C(=O)c2cc(NC(=O)c3ccncc3)ccc2O[C@@H](C)CCCCO[C@H]1CN(C)Cc1ccc(Cl)c(Cl)c1 | inactive
6 | C[C@@H]1CCCCO[C@@H](CN(C)S(=O)(=O)c2ccc(F)cc2)[C@@H](C)CN([C@H](C)CO)C(=O)c2cc(NC(=O)Nc3ccc(C(F)(F)F)cc3)ccc2O1 | inactive
7 | C[C@@H]1CCCCO[C@@H](CN(C)S(C)(=O)=O)[C@H](C)CN([C@@H](C)CO)C(=O)c2cc(NS(=O)(=O)c3ccc(Cl)cc3)ccc2O1 | inactive
8 | C[C@@H]1CCCCO[C@@H](CN(C)C(=O)c2ccccc2)[C@@H](C)CN([C@@H](C)CO)C(=O)c2cc(NS(=O)(=O)c3ccc(F)cc3)ccc2O1 | inactive
9 | COc1ccccc1CN1[C@H](CO)[C@H]2c3ccccc3N(C(=O)c3ccncc3)C[C@H]21 | inactive
10 | COc1ccc(C)cc1N(CC(=O)Nc1ccc(S(=O)(=O)N2CCOCC2)cc1)S(C)(=O)=O | inactive
11 | CCOc1ccc(C(=O)Nc2ccc(CN3CCOCC3)cc2)cc1Br | inactive
12 | CCn1c(=O)n(CC)c2cc(N3CCCC3)c(NC(=O)c3ccc(C)cc3)cc21 | inactive
13 | Cc1ccccc1S(=O)(=O)N1C[C@@H](O)COC[C@@H]2O[C@H](CC(=O)N3CCCCC3)CC[C@H]21 | inactive
14 | C[C@@H]1CN([C@@H](C)CO)C(=O)Cc2cc(NS(=O)(=O)c3cn(C)cn3)ccc2O[C@H]1CN(C)Cc1ccc(C(=O)Nc2ccccc2N)cc1 | inactive
15 | CCCNC(=O)N1[C@H](CO)[C@@H](c2ccccc2)C12CN(C(=O)C1CCCCC1)C2 | inactive
16 | O=C(CN1CCN(c2cccc(C(F)(F)F)c2)CC1)N(C1CCCC1)C1CCS(=O)(=O)C1 (centres undefined) | inactive
17 | Cc1cc(OCC(=O)NC(Cc2ccc(Cl)cc2)C(=O)O)c2c(C)c(C)c(=O)oc2c1 (centres undefined) | inactive

Row | SMILES | outcome
18 | CCc1nc(SCc2ccccc2C)n[nH]1 | inactive
19 | Cc1ccc(CCN2CC(C(=O)NCCc3ccccc3)CC2=O)cc1 (centres undefined) | inactive
20 | Cc1noc(C)c1S(=O)(=O)Nc1cccc2c1O[C@H](CN(C)C(=O)NC(C)C)[C@H](C)CN([C@@H](C)CO)C2=O | inactive
21 | CC(C)C[C@@H](COc1ccccc1)N1CCN(Cc2ccccc2)CCC1=O | inactive
22 | COc1ccc(NC(=O)N(C)C[C@H]2OCCCC[C@@H](C)Oc3ccc(NS(C)(=O)=O)cc3C(=O)N([C@H](C)CO)C[C@H]2C)cc1 | inactive
23 | COc1ccc(S(=O)(=O)Nc2ccc3c(c2)C(=O)N([C@@H](C)CO)C[C@H](C)[C@@H](CN(C)C(=O)Nc2ccc(C(F)(F)F)cc2)OCCCC[C@H](C)O3)cc1 | inactive
24 | C[C@H](CO)N1C[C@H](C)[C@@H](CN(C)C(=O)Nc2ccc(C(F)(F)F)cc2)OCCCC[C@H](C)Oc2ccc(NS(=O)(=O)c3ccc(F)cc3)cc2C1=O | inactive
25 | C[C@H](CO)N1C[C@H](C)[C@@H](CN(C)C(=O)Nc2ccc(C(F)(F)F)cc2)OCCCC[C@H](C)Oc2ccc(NS(=O)(=O)c3cccs3)cc2C1=O | inactive
26 | COc1cccc(CNC(=O)[C@H]2[C@H](CO)[C@H]3Cn4c(ccc(-c5ccncc5)c4=O)[C@H]3N2C)c1 | inactive
27 | N#C[C@H]1[C@@H](c2ccc(C3=CCCCC3)cc2)[C@@H](CO)N1S(=O)(=O)c1cccc(F)c1 | inactive
28 | CCOc1ccc(NC(=O)CN(C)C(=O)c2ccccc2OCc2c(C)noc2C)cc1OCC | inactive
29 | COc1ccc(N2CCN(c3cc(C(=O)NC4CCCCC4)ncn3)CC2)cc1OC | inactive
30 | CC(C)(C)OC(=O)N[C@H]1C=C[C@@H](CC(=O)OCC(F)(F)F)C1 | inactive
31 | CCN(CC)c1ccc2cc(C(=O)NCc3ccc(F)cc3)c(=N)oc2c1 | inactive
32 | CC(=O)OCCCN(C)CC/C=C1/c2ccccc2CSc2ccccc21 | inactive
33 | CC(C)Oc1ccc(S(=O)(=O)N2CCOCC2)cc1NC(=O)Cc1ccsc1 | inactive
34 | Cc1ccccc1CN1CCN(CC(=O)NC(C)c2ccccc2)CC1 (centres undefined) | inactive
